The panel holds about 79,000 compounds, 15% with a hit somewhere; the sample as a whole holds those more often. Values without a mark were called inactive. Active and inactive are the calls of the source. No stated cut-off is given here; in the data, active means growth inhibition above about 70%; inactive means the rest.
Legend:
[1] = NCI Yeast Anticancer Drug Screen. Data for the rad50 strain (AID 155);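 further: 0% = growth of vehicle-only cultures of the same strain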; settings: S. cerevisiae rad50 strain growth inhibition; at 50.0 µM; hits give high values
Method in brief: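 Readout: growth inhibition relative to vehicle-treated cultures. Compound exposure was carried out in a genetically defined yeast strain deficient in DNA damage repair.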

[2] = NCI Yeast Anticancer Drug Screen. Data for the mec2-1 strain (AID 157); settings: S. cerevisiae mec2-1 strain, at 50.0 µM, hits give high values
Method in brief: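 Vehicle-treated cultures served as reference for growth inhibition of compound-exposed mec2-1 yeast.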

[3] = NCI Yeast Anticancer Drug Screen. Data for the sgs1 mgt1 strain (AID 161);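 further: 0% = growth of cultures given vehicle only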; settings: S. cerevisiae sgs1 mgt1 strain, at 50.0 µM, hits give high values
Method in brief: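 Mutant yeast exposed to compound; growth scored against vehicle-only wells.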

[4] = NCI Yeast Anticancer Drug Screen. Data for the cln2 rad14 strain (AID 165);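 further: 0% = growth equal to vehicle treated cultures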; settings: S. cerevisiae cln2 rad14 strain, at 50.0 µM, hits give high values
Method in brief: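 Each compound was tested on cln2 rad14 yeast. Inhibition of growth was calculated against vehicle-exposed controls.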

[5] = NCI Yeast Anticancer Drug Screen. Data for the bub3 strain (AID 167); settings: S. cerevisiae bub3 mutant strain, at 50.0 µM, hits give high values
Method in brief: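 Readout: yeast growth inhibition, expressed relative to vehicle-only wells. The test organism is a mutant strain from a panel with lesions in DNA repair or checkpoint genes.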

[6] = NCI Yeast Anticancer Drug Screen. Data for the mlh1 rad18 strain (AID 175); settings: S. cerevisiae mlh1 rad18 strain growth inhibition; at 50.0 µM; hits give high values
Method in brief: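 Vehicle-treated cultures served as the reference for growth inhibition in a yeast strain carrying DNA damage repair alterations exposed to each compound.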

Row | Structure (SMILES) | growth inhibition [1] | growth inhibition [2] | growth inhibition [3] | growth inhibition [4] | growth inhibition [5] | growth inhibition [6]
1 | N=C(N)n1[nH]c2c(c1=O)CCCC2 | 5.6% | 6.75% | -12.1% | 6.25% | 2.85% | -19.4%
2 | CC(C)CC(C)N=C1CC2CCC1(C)C2(C)C (stereo not drawn) | -32.3% | -24.6% | -3.35% | -14.2% | -7.15% | -7.05%
3 | COC(=O)C1C(O)C(C)C(O)OC1C(C)C(O)C(C)/C=C\C=C(/C)C(=O)Nc1c(C)c(OC(C)=O)c2c(c1O)C(=O)C(C)=C1OCOC(/C(C)=C/C(C)=O)=C12 (stereo not drawn) | 14.6% | 8.3% | 9.8% | 13.4% | 14% | 17.6%
4 | CC1C(O)CC23COC(=O)C2=CCCC3C1(C)CCC1COC(=O)C1 (stereo not drawn) | -5.05% | -21.9% | 17.9% | 5.85% | -10.4% | 7.45%
5 | CCC1CC(O)c2ccccc2O1 (stereo not drawn) | -7.85% | -4.2% | -5.95% | 8.85% | -0.35% | -1.65%
6 | Cc1cccc(C2ON=C(c3ccccc3)N2C23CC4CC(CC(C4)C2)C3)c1 (stereo not drawn) | -20.8% | -0.35% | -22.1% | -2.45% | 0.75% | -33.5%
7 | N#Cc1ccc(OCCCOc2ccccc2)cc1 | 4.2% | 47.5% | 20.8% | -2.7% | 37.4% | 4.5%
8 | OC12CCCCCC1(N1CCOCC1)c1ccccc12 (stereo not drawn) | -8.2% | -11.7% | -29.7% | -21.1% | -37.2% | -24.3%
9 | Cc1cc(S(=O)(=O)Nc2nc(N)nc(N3CCCCC3)n2)c(S)cc1Cl | -0.3% | -11.7% | -13% | -7.15% | -5.2% | 5.35%
10 | CCCCCCCC(=O)NN(Cn1c(=S)sc2ccccc21)Cn1c(=S)sc2ccccc21 | 32% | 9.25% | 26.7% | 21.7% | -2.7% | 6.65%
11 | CC1=C(C(=O)NCc2ccccc2)C(/C=C/c2ccccc2)C(C(=O)NCc2ccccc2)=C(C)N1 | 46% | 16.1% | 23.7% | -22.1% | 4.55% | 34.3%
12 | c1ccc2c(c1)oc1ccc3nsnc3c12 | 7.25% | -7.45% | 13.8% | -1.45% | 20.1% | -10.3%
13 | Cc1ccc(N=C=C(c2ccc(Cl)cc2)c2ccc(Cl)cc2)cc1 | 73.2% (active) | 64.4% | 70.8% (active) | 60.2% | 59.6% | 77.2% (active)
14 | CC(=O)NNc1nc(C)c(C(/C=C/c2ccc([N+](=O)[O-])cc2)=N/N)s1 | 22.4% | 9.2% | 3.85% | 17.4% | -0.4% | -12.4%
15 | Cc1cc(C)c(NC(=O)C(Br)C(Br)c2ccccc2)c(C)c1 (stereo not drawn) | 11.6% | -5.6% | 5.1% | 23.8% | 2.15% | 21.4%
16 | O=C(O)C(Cl)C(Cl)c1ccc(Cl)cc1 (stereo not drawn) | -2.6% | 7.15% | 6.15% | -57.3% | 11.9% | 6.6%
17 | Cc1nc(N)c2nc(SC(C)C)c(N)nc2n1 | 2.85% | -6.55% | 0.45% | -31.2% | -20.9% | 17.2%
18 | C[N+](C)(CCO)CCN1c2ccccc2Sc2ccccc21 | -3.1% | -17.5% | 10.2% | -23.6% | -14.6% | -3.7%
19 | CCCC(=O)n1[nH]c(=O)n(-c2ccc(Cl)cc2)c1=O | 5.15% | -12.3% | 19.8% | 3.25% | -2.1% | -10.3%

Row | Structure (SMILES) | growth inhibition [1] | growth inhibition [2] | growth inhibition [3] | growth inhibition [4] | growth inhibition [5] | growth inhibition [6]
20 | COc1cccc(NC(=O)/C(CS(=O)(=O)CCC(C(C)=O)C(C)=O)=N\NC(C)(C)C)c1 | 11.7% | 0.7% | -20.8% | -21.9% | 1.3% | 7.1%
21 | COC(=O)c1ccccc1NC(=O)c1ccccc1C(=O)O | 6.4% | 41% | 35% | -6.55% | 28.5% | 37.2%
22 | Cc1nn(CO)c(C)c1Br | 9.8% | -18.4% | 5.9% | 21.8% | -2.6% | 11.7%
23 | CS(=O)(=O)N1CC(CCl)c2ccc(NO)cc21 (stereo not drawn) | 43.5% | 27.9% | 24.9% | 17.3% | 0.45% | -32.4%
24 | Nc1ncnc2c1ncn2CCCCC(=O)O | -17.1% | -12.2% | -23.6% | -2.1% | -53% | -15.3%
25 | CNc1nc(=S)nc(-c2ccccc2)s1 | 11.7% | 13.3% | 11.3% | -8.45% | 11.8% | -9.6%
26 | OCCN(CCO)c1ncnc2c1ncn2-c1ccc(CCCl)cc1 | 5.3% | -3.1% | -2.85% | 6.05% | 19% | 0.1%
27 | O=C(NNC(=O)c1cccc2ccccc12)c1ccccc1F | -16.6% | -12.6% | -13.9% | 1.35% | -11.6% | -15.9%
28 | CCC(C)C(NCc1ccccc1)C(=O)O (stereo not drawn) | -8.75% | 7.5% | 26.9% | -13.2% | -18.4% | -8.25%
29 | COc1ccc(NC2CC(C)N(C(=O)c3ccccc3)O2)cc1 (stereo not drawn) | -42.1% | -37.2% | -19.1% | 12.3% | -21.6% | -19.2%
30 | Cc1ccc(S(=O)(=O)OC2COC3C2OC2OC(C)(C)OC23)cc1 (stereo not drawn) | 19.1% | 11.2% | 0.2% | -9.1% | 7.4% | 0.35%
31 | O=P(O)(OCC(Br)CBr)OCC(Br)CBr (stereo not drawn) | -12.4% | -7.05% | 11.2% | -45% | 1.75% | 23.8%
32 | O=C(/C=C\c1ccccc1)OC(c1ccccc1)c1ccc(Br)cc1 (stereo not drawn) | 17.9% | 6.25% | 14.1% | -3.95% | -3.4% | 8%
33 | Nc1ccc(S(=O)(=O)n2cccc2)cc1 | -8.9% | 1.2% | -19.9% | -6.4% | -9.25% | -10.5%
34 | NC(Cc1ccc(OC(c2ccccc2)(c2ccccc2)c2ccccc2)cc1)C(=O)O (stereo not drawn) | -23.6% | -9.5% | 0.75% | -18.4% | -6.1% | -12.2%
35 | CC1C=CC(O)[C@]2(CO)CC3(CCC12)OCCO3 (stereo partly drawn) | -13.7% | 3.95% | -13.6% | 17.6% | -12.7% | -16.3%
36 | COc1ccc(CCNC(=O)CCc2ccccc2CO)cc1OC | 15.8% | 13.9% | -36.9% | -5.9% | -39.2% | -5.9%
37 | CC(C)CC(NC(=O)CN)C(=O)O (stereo not drawn) | -1.85% | 2.4% | -1.1% | -7.2% | -6% | -0.85%
38 | CC1CCCN(N=Nc2ccc(Br)cc2-c2nc(N)c3cc(Br)ccc3n2)C1 (stereo not drawn) | 99.2% (active) | 99.2% (active) | 99.5% (active) | 98.2% (active) | 99% (active) | 99% (active)
